Z-score and composite z-score data for 12 compounds are collected here from PubChem BioAssay.

The structures appear in SMILES notation. The source made the active and inactive calls.

The nature of assay [1]: optical density shifts of acrAB sulA E. coli – strain DRC41, OD650, 48 h, E. coli filamentation inducer project, primary screen (AID 1152).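 Further: E. coli MC1000 strain DRC41 lacking acrAB efflux pump and sulA.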 The settings on record: higher = more signal, called active from +8 up or from −8 down.
The nature of assay [2]: probe aLefty1 binding on compound microarray – biochemical, small-molecule microarray, 635/667 nm fluorescence, primary screen (AID 1153).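 Further: score merges spot fluorescence with signal-to-noise ratio from the scanned slide images.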 The settings on record: higher = more signal.
Assay [3] in a line: plasmodial surface anion channel blockers, osmotic lysis – cell-based, P. falciparum Indochina, OD700, 1 h, primary screen (AID 1154). To be noted: P. falciparum Indochina infected RBC osmotic lysis, higher = more signal, called active from +8 up or from −8 down.
Assay [4] is described as follows: plasmodial surface anion channel blockers, osmotic lysis – cell-based, P. falciparum Indochina, OD700, 2 h, primary screen (AID 1155).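 Further: lysis reports solute entry through the parasite surface anion channel PSAC.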 The settings on record: P. falciparum Indochina infected erythrocytes, higher = more signal, called active from +8 up or from −8 down.
A short description of assay [5]: changes in parasitized red cell lysis, either direction – P. falciparum Indochina, OD700, 3 h, PSAC antagonist project, primary screen (AID 1156). To be noted: P. falciparum-infected erythrocytes, osmotic lysis, higher = more signal, called active from +8 up or from −8 down.
A short description of assay [6]: plasmodial surface anion channel blockers, osmotic lysis – cell-based, P. falciparum Indochina, OD700, 18 h, primary screen (AID 1157). The settings on record: P. falciparum Indochina infected erythrocytes, osmotic lysis OD700, 18 h; higher = more signal, called active from +8 up or from −8 down.
Assay [7] can be described thus: S6 kinase pathway phospho-S6 level changes – cell-based, A549, cytoblot, luminescence, serum-stimulated, primary screen (AID 1158).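 Further: serum-stimulated A549 lung adenocarcinoma cells; signal is phosphorylated S6 detected by cytoblot immunostaining with HRP secondary.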 The settings on record: 5 h, higher = more signal.
Assay [8] concerns the target NADPH oxidase 2 (Homo sapiens) (UniProt P04839). Kind of assay: compounds shifting NOX2 Amplex Red fluorescence – cell-based, HEK293-NOX2, PMA-stimulated, NOX inhibitor project, primary screen (AID 1159). Further: test concentration not given here. The settings on record: 45 min, higher = more signal, called active from +8 up or from −8 down.
Assay [9] addresses NADPH oxidase 4 (Homo sapiens) (UniProt Q9NPH5). Kind of assay: compounds shifting NOX4 Amplex Red fluorescence – cell-based, HEK293-NOX4, tetracycline-induced, NOX inhibitor project, primary screen (AID 1160). The settings on record: HEK293-NOX4, Amplex Red H2O2 fluorescence, 45 min; higher = more signal, called active from +8 up or from −8 down.
Assay [10] has as its target NADPH oxidase 5 (Homo sapiens) (UniProt Q96PH1). Kind of assay: compounds shifting NOX5 Amplex Red fluorescence – cell-based, HEK293-NOX5, NOX inhibitor project, primary screen (AID 1161). The settings on record: HEK293-NOX5, ionomycin, 45 min, higher = more signal.

NADPH oxidase 2 (Homo sapiens), sequence (P04839 whole entry, looked up): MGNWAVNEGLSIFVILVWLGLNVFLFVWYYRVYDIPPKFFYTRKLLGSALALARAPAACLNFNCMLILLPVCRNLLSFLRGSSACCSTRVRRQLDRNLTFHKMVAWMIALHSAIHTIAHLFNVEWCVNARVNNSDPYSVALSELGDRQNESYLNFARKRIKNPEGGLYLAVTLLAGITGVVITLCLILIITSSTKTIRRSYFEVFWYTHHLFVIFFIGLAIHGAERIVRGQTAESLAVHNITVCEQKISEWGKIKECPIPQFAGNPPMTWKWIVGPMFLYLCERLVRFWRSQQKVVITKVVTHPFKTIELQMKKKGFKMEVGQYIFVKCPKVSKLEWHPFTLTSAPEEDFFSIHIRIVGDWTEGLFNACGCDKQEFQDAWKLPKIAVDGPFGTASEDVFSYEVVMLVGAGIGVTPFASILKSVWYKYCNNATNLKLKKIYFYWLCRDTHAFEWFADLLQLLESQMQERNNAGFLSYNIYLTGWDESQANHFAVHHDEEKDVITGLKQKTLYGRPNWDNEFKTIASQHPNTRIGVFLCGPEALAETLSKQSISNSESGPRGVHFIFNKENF
NADPH oxidase 4 (Homo sapiens), sequence (Q9NPH5 whole entry, looked up): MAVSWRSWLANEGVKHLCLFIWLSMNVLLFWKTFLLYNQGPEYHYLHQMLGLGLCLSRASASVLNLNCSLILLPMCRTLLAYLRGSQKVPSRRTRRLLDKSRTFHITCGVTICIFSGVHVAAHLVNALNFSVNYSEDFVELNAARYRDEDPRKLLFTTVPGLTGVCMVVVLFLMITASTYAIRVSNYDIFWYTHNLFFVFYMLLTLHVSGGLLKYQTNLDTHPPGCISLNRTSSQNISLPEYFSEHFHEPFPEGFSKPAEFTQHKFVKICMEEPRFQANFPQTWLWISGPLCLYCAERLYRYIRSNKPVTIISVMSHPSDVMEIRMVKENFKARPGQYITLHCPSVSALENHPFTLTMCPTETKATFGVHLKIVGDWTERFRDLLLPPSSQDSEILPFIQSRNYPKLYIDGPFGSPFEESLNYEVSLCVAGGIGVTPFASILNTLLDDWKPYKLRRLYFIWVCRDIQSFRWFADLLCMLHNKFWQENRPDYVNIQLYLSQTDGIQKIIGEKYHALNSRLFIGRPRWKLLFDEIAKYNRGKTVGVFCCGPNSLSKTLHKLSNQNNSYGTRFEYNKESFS
NADPH oxidase 5 (Homo sapiens), sequence (Q96PH1 whole entry, looked up): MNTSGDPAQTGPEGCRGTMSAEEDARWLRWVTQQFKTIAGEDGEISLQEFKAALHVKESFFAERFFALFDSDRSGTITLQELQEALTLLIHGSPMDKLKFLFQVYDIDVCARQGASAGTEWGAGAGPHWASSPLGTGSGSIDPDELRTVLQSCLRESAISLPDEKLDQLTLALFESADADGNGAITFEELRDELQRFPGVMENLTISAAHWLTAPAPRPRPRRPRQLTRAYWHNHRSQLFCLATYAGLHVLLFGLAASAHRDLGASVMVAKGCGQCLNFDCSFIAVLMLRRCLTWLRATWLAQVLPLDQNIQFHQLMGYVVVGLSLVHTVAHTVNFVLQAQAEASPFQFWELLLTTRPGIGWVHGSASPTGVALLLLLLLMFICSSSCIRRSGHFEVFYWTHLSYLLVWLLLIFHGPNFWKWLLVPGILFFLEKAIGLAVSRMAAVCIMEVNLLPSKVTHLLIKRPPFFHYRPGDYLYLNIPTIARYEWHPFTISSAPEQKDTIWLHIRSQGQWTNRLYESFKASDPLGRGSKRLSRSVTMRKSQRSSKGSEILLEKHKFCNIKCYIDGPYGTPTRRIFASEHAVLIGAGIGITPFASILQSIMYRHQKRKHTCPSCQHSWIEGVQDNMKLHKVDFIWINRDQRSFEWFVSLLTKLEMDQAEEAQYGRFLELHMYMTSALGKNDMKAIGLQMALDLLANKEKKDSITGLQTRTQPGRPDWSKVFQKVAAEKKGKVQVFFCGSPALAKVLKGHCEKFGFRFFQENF

As for `COCCOC(=O)N1C(=O)[C@@]2(c3cc(C#Cc4ccc(OC)cc4)ccc31)[C@H](c1ccccc1OCCO)N1[C@H](c3ccccc3)[C@H](c3ccccc3)OC(=O)[C@H]1[C@@H]2C(=O)N1CCCCCCC1`, the z-score in [1] is 2.97 (inactive); in assay [3], 0.999 (inactive); in assay [4], 0.57 (inactive); in [5] it was 0.338 (inactive); in [6], -0.122 (inactive); in assay [7], 1.99. In addition, the z-score is -0.126 (inactive) in assay [8], 0.201 (inactive) in [9] and 1.19 in assay [10]. Moreover, the composite z-score in assay [2] was found to be 2.81.

In the case of `CCCCCCc1nc(C2CC2)cc2c1[Si](C(C)C)(C(C)C)O[C@H]2c1ccccc1`, the z-score in assay [1] is -1.27 (inactive); in [3], 0.0479 (inactive); in [4], -0.0357 (inactive); in [5], 0.453 (inactive); in [6], -0.11 (inactive); in assay [7] it was -0.653. The z-score in [8] was -3.31 (inactive); in assay [9] it was -0.00134 (inactive); in assay [10], -1.77. This compound also showed a composite z-score in assay [2] of -0.23.

Take `[N-]=[N+]=NCc1ccccc1[C@@H]1OC(c2ccc(OCCCO)cc2)=N[C@]1(CCS(=O)(=O)c1ccccc1)C(=O)NCC(O)CO` (stereo not given in full): the z-score was 0.766 (inactive) in assay [1]; 24.8 (active) in assay [3]; 8.05 (active) in [4]; 0.619 (inactive) in assay [5]; 0.158 (inactive) in assay [6]; 2.02 in [7]. Further, the z-score in assay [8] is 0.861 (inactive); in [9] it was 1.78 (inactive); in assay [10], 2.57. Besides, in assay [2], the composite z-score was found to be 0.546.

`CC1CC/C=C\[C@H]2OC34C=CCN(C(C)C)C(=O)[C@H]3N(CCCCCCO)C(=O)[C@@H]4C2C(=O)O1` (stereo not given in full): the z-score in assay [1] is 3.07 (inactive); in assay [3], 0.719 (inactive); in assay [4] it was 0.259 (inactive); in assay [5], -0.987 (inactive); in assay [6], -0.751 (inactive); in assay [7], 1.26. In addition, the z-score in assay [8] is 0.882 (inactive); in assay [9], 0.119 (inactive); in assay [10] it was 2.1. This compound also registered a composite z-score in [2] of -0.45.

Turning to `Cc1cc(C)c(C(O)C2C=CC3C(=O)NC(=O)C3N2Nc2ccc(Cl)cc2Cl)c(C)c1` (stereo not given), the z-score is -2.38 (inactive) in assay [1]; 3.38 (inactive) in assay [3]; 1.18 (inactive) in assay [4]; -1.55 (inactive) in [5]; 0.876 (inactive) in [6]; -0.919 in assay [7]. The results for the z-score in assay [8], in assay [9] and in assay [10] were 0.614 (inactive), -4.94 (inactive) and -1.3, respectively. Further, in assay [2], the composite z-score amounted to 0.479.

For `C=C(/C(=C/C[C@@H](OC(C)=O)c1cccc(OCCO)c1)c1cc(C(=O)OC)ccc1OC)C(C)C`, the z-score in assay [1] is 0.546 (inactive); in assay [3], 9.43 (active); in [4] it was 1.6 (inactive); in [5], 2.19 (inactive); in assay [6], 0.75 (inactive); in [7] it was 0.547. Also, the z-score in assay [8] is -2.08 (inactive); in assay [9], -1.07 (inactive); in [10], -2.17. The composite z-score in [2] came out at 0.0962.

For `O=C1O[C@@H](c2ccccc2)[C@@H](c2ccccc2)N2[C@@H](c3ccc(O)cc3)[C@]3(C(=O)Nc4ccc(C#CC5(O)CCCCCC5)cc43)[C@@H](C(=O)NC[C@H](O)c3ccccc3)[C@H]12`, the z-score in assay [1] was -0.557 (inactive); in [3] it was 0.996 (inactive); in [4], 0.707 (inactive); in assay [5] it was 1.08 (inactive); in [6], 0.973 (inactive); in [7] it was 0.173. For the same compound, the z-score in assay [8] was 1.14 (inactive); in assay [9] it was 0.441 (inactive); in assay [10] it was 0.0466. In addition, the composite z-score in assay [2] amounted to 0.315.

In the case of `CC(CO)N1C(=O)[C@@H]2[C@H]3C(=O)OCC=C[C@H]3OC23C=CCN(CCN2CCOCC2)C(=O)[C@@H]13` (stereo not given in full), the z-score in [1] was -1.06 (inactive); in [3] it was 0.158 (inactive); in assay [4] it was -0.358 (inactive); in [5], -0.0103 (inactive); in [6], -0.255 (inactive); in assay [7], -0.471. For the same compound, the z-score was 0.381 (inactive) in assay [8], 0.194 (inactive) in assay [9] and 1.2 in assay [10]. In assay [2], this compound had a composite z-score of -0.482.

With `CCOC(=O)C[C@H]1[C@H](OC(=O)c2cc3ccccc3oc2=O)[C@@H](NC(=O)c2ccc(-c3ccccc3)cc2)c2cc(OCCCO)ccc2N1C(=O)c1ccccc1`, the z-score in assay [1] was 1.27 (inactive); in assay [3], 0.697 (inactive); in assay [4] it was -1.44 (inactive); in [5], -0.249 (inactive); in assay [6], -2.22 (inactive); in [7], 0.683. Also, the values for the z-score in assay [8], in [9] and in [10] were -1.47 (inactive), 0.178 (inactive) and 0.748, respectively. The compound further showed a composite z-score in assay [2] of 0.0839.

Consider `CN1C(=O)C2C=CC(C(O)c3cccc(O)c3)N(Nc3ccccc3)C2C1=O` (stereo not given), for which the z-score was -0.85 (inactive) in assay [1]; -0.0746 (inactive) in [3]; 0.253 (inactive) in [4]; -0.606 (inactive) in assay [5]; 0.287 (inactive) in assay [6]; -0.967 in assay [7]. Also, the z-score in assay [8] was -2.6 (inactive); in assay [9], -5.27 (inactive); in assay [10], -4.62. Besides, the composite z-score in [2] worked out at 0.147.

Regarding `C#CCN([C@@H](Cc1ccc(O)cc1)C(=O)OC)[C@@H](/C=C/C1CC1)[C@H](O)Cc1ccccc1`, the z-score in assay [1] is -1.08 (inactive); in assay [3] it was 3.41 (inactive); in [4] it was 0.761 (inactive); in assay [5] it was -0.824 (inactive); in assay [6], 0.353 (inactive); in assay [7] it was -0.839. The z-score in assay [8] was 0.544 (inactive); in assay [9] it was -0.606 (inactive); in assay [10] it was -1.58. Further, the composite z-score in [2] was -0.294.

Take `CC[C@H]1C2=C3C(CC[C@H]4C(OCc5ccc(F)cc5C(F)(F)F)OC[C@](C)([C@@H]34)N(C(=O)OC(C)(C)C)C2)C(COC)C1COC` (stereo not given in full): the z-score in assay [1] was -1.22 (inactive); in assay [3], -0.0734 (inactive); in [4] it was -0.0681 (inactive); in assay [5], 0.337 (inactive); in [6], 0.297 (inactive); in assay [7], -0.371. The z-score in assay [8] was -0.67 (inactive); in [9], -1.45 (inactive); in assay [10], -1.54. The compound further came in with a composite z-score in assay [2] of 0.409.
